Screening results (PubChem)
Granule exo inh: LAMP-1 surface exposure blockers, TALL-104 cells – cell-based, flow cytometry, MLPCN library, primary screen; TALL-104 LAMP-1 surface exposure; cells stimulated with thapsigargin and PMA; inhibition, % at 10 µM; 360,000 tested, 0.66% active; AID 651702, 2012;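 active = inhibition above about 55%, limit read from the data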
PP5 inh: PP5 phosphatase inhibitors, primary screen, biochemical, fluorescence; Serine/threonine-protein phosphatase 5 (Homo sapiens), P53041; purified PP5c, OMFP substrate fluorescence; inhibition, % at 6.7 µM; 320,000 tested, 0.18% active; AID 1987, 2009;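 active = inhibition above the campaign's mean inhibition across all tested compounds plus 3 SD, cut at about 9.5% in these data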;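 note: 0% = DMSO only and 100% = 100 µM cantharidin control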
PP1 counter: PP1-alpha phosphatase inhibitors, primary screen, counter-screen for PP5 inhibitor project, biochemical, fluorescence, OMFP substrate, single point. Serine/threonine-protein phosphatase PP1-alpha catalytic subunit (Homo sapiens), P62136. purified PP1alpha. inhibition, % at 6.7 µM. 320,000 tested, 0.9% active. AID 2235, 2010;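 active = inhibition above the mean inhibition of all tested compounds plus 3 SD, computed separately for each screening campaign, cut at about 15% in these data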
Target sequence (P62136 whole entry, looked up): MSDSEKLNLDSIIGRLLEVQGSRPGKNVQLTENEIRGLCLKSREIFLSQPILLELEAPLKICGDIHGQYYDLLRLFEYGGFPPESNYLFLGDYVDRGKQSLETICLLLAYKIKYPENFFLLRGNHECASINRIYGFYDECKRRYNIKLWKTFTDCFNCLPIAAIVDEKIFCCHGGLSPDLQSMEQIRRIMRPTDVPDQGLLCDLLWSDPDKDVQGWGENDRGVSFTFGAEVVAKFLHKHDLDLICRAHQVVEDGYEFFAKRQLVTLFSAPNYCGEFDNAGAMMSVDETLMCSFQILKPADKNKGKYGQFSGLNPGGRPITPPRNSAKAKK
IDE act: human IDE activators in live cells, primary screen, fluorescence polarization, HEK cells, FAbeta-B substrate | activation, % at 5.96 µM | 340,000 tested, 0.073% active | FAbeta-B cleavage; 0% vehicle, 100% cell-free pure enzyme wells | Insulin-degrading enzyme (Homo sapiens), P14735;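 active = activation above the mean of all tested compounds plus 3 SD, set per screening campaign, cut at about 17% in these data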
IDE inh: human IDE inhibitors in live cells, primary screen, fluorescence polarization, HEK cells, FAbetaB substrate. Insulin-degrading enzyme (Homo sapiens), P14735. 320,000 tested, 0.41% active. inhibition, % at 5.59 µM. FAbetaB cleavage;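 active = percent inhibition above the average of all tested compounds plus 3 SD, set per screening campaign, cut at about 16% in these data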;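 note: IDE supplied by intact live HEK cells; FP after avidin binding of uncleaved biotin substrate so inhibition keeps polarization high; 0% = DMSO wells and 100% = 60 µM reference IDE inhibitor Ii1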
SKKanGAS inh: S. pyogenes SKKanGAS growth inhibitors in kanamycin, primary screen, streptokinase expression inhibitor project, SKKanGAS strain, BacTiter-Glo luminescence. AID 1662, 2009. 300,000 tested, 1.3% active. 6 h. inhibition, % at 7.5 µM;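 active = mean replicate score, as percent of positive control median, at least 50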;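 note: strain carries kanamycin resistance gene driven by streptokinase promoter and grows in 40 µg/ml kanamycin; loss of luminescence reflects streptokinase promoter inhibition or plain growth inhibition; 0% = median of DMSO wells and 100% = positive control at its reference dose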
* marks the source's active call; other numbers are inactive results; / = not tested or not shown. In the library only some 2.8% were active in any assay of this set; here they are far more common.

SMILES | Granule exo inh | PP5 inh | PP1 counter | IDE act | IDE inh | SKKanGAS inh
COc1ccc(C2=Nn3c(nnc3-c3cccnc3)SC2)cc1 | -5 | / | / | -1 | / | 0
CC(C)CC(=O)NC(NC(=S)Nc1sc2c(c1C#N)CCCC2)C(Cl)(Cl)Cl (centres undefined) | 2 | 1 | 8 | 7 | 1 | 56*
C=C(C)Cn1c(N2CCN(c3ccc(OC)cc3)CC2)nc2c1c(=O)n(C)c(=O)n2C | -1 | 1 | -2 | -6 | -1 | -6
N=c1n(CC(=O)c2ccc([N+](=O)[O-])cc2)c2ccccc2n1Cc1ccccc1 | 76* | 2 | -1 | -2 | 4 | 5
O=C(c1cc(-c2cccc(Br)c2)nc2ccccc12)N1CCCC1 | -10 | 2 | 2 | 1 | -2 | -4
Cc1cc(C)nc(S/C=C/C(=O)c2ccccc2F)n1 | 62* | -1 | -5 | 5 | -3 | 0
CN(/N=C/c1ccc(O)cc1O)c1nc(-c2ccccc2)cc(-c2ccccc2)n1 | -4 | 5 | 1 | 0 | -3 | 71*
O=c1c2ccccc2nc2c3ccccc3c(NCCN3CCOCC3)nn12 | / | 0 | -2 | / | -2 | 6
O=C(COc1ccccc1)N=C1SC2CS(=O)(=O)CC2N1Cc1ccccc1 (centres undefined) | -5 | 1 | -2 | 8 | 8 | -1
COC(=O)c1ccc(CN(c2ccc(C(=O)O)c(O)c2)S(=O)(=O)c2ccc(Cl)c([N+](=O)[O-])c2)cc1 | 2 | 5 | 10 | 0 | 1 | 55*
CC(=O)N1CCC(C(=O)N2c3ccccc3N=C(c3ccc4c(c3)OCO4)C2C(=O)Nc2c(C)cccc2C)CC1 (centres undefined) | -5 | / | / | / | / | /
O=C(CN(Cc1cccs1)C(=O)CNC(=O)c1ccco1)NC1CCCCC1 | -2 | 1 | -2 | -3 | 0 | -2
O=C(CSc1nc2ccccc2[nH]1)Nc1nc(-c2cccc(Br)c2)cs1 | -2 | 4 | 5 | 2 | -1 | 80*
Cc1c(NS(=O)(=O)c2cccc(C(=O)OCC(=O)c3ccc(Cl)cc3)c2)c(=O)n(-c2ccccc2)n1C | 5 | / | / | 1 | / | /
C#CCOc1ccc(/C=C2\SC(=S)N(Cc3cccnc3)C2=O)cc1 | 7 | -3 | -1 | 3 | -1 | 6
CC(NC(=O)COC(=O)CN1C(=O)c2ccccc2C1=O)c1ccccc1 (centres undefined) | -1 | / | / | 4 | 7 | /
COc1ccccc1-n1nnnc1SCC(=O)N(C)C1CCS(=O)(=O)C1 (centres undefined) | 3 | 2 | 2 | 5 | -3 | /
COc1cc(/C=C(\C#N)c2nc3ccccc3s2)ccc1OCC(=O)Nc1ccccc1 | -1 | 2 | 0 | 1 | 28* | /
Cc1nnc(-c2cccc(Br)c2)c2cn(-c3ccccc3)nc12 | -4 | 3 | -2 | 1 | 3 | 9
CCN(CC)C(=S)SCC(=O)Nc1nc(-c2ccccc2)c(-c2ccccc2)o1 | -3 | 3 | 15 | 2 | -3 | 83*
Cc1cccc(NC(=O)c2nc[nH]c2C(=O)N[C@@H](Cc2ccccc2)C(=O)OC(C)(C)C)c1 | 2 | 5 | 4 | 6 | 4 | 98*
Cc1ccc2[nH]c(O)c(N=Nc3nc4ccccc4s3)c2c1 | -4 | 0 | -2 | -6 | 4 | 108*
c1cc2c3c(cccc3c1)NC1(CCC3(CC1)Nc1cccc4cccc(c14)N3)N2 | 60* | 6 | 6 | -15 | 9 | 27
COC(=O)C1=NN(C(=O)c2cccc(Br)c2)C(O)(c2ccc(Cl)cc2)C1 (centres undefined) | 4 | 1 | 1 | -1 | -2 | 86*
COc1ccc(S(=O)(=O)N2CCOC2CNC(=O)C(=O)NCc2ccccc2Cl)cc1 (centres undefined) | -12 | 0 | 0 | -4 | -1 | 52*
Cn1c2ccccc2c2ccc3c(c21)C(=O)C=CC3=O | 106* | / | / | 6 | / | /
